The whole screen tested about 68,000 compounds, of which about 2,700 (4%) showed an effect of 50% or more. What follows is part of a selection rich in strong results, with near analogues and random picks from the rest.

In the assay the test system is Plasmodium berghei. Put plainly: Screen against P. berghei liver stage (PbLuc), transformed with Luciferase, at 2uM. In kind it is functional, HepG2. Particulars: tested at 2 uM.
In the case of `Cc1nc(C)c(C(=O)N2CCCc3c(F)ccc(F)c32)o1`, the INHIBITION was 44.71%.

Regarding `Cc1ccc(-c2noc([C@@H]3C[C@H](NC(=O)CC(C)(C)C)CN3C)n2)cc1`, the INHIBITION is 29.3%.

`CCc1ncc2c(n1)CN(c1nnc(C)c(C)c1C#N)CC2`: the INHIBITION is listed as 23.43%.

As for `N#Cc1ccc(SCCC(=O)O)cc1`, the INHIBITION is 1.8%.

With `Cc1nccc([C@@H]2C[C@H]3CN(S(=O)(=O)c4ccccc4)C[C@H]3O2)n1`, the INHIBITION stood at 32.41%.

`CN(CC1CCCCO1)S(=O)(=O)c1cccc(C(=O)N2CCOCC2)c1` (stereo unspecified): the INHIBITION is -40.47%.

For the compound `Cc1ncsc1CN1CCn2c(COc3cccnc3)cnc2C1C` (stereo unspecified), the INHIBITION turned out to be -48.36%.

Consider `CCCn1cnnc1CNC(=O)C1COc2ccc(OC)cc2C1` (stereo unspecified), for which the INHIBITION was found to be 21.14%.

In the case of `Cn1cc(C(=O)N2CCSc3ccccc32)ccc1=O`, the INHIBITION is given as 50.05%.

Consider `O=C(CCc1nc(C2CC2)no1)c1ccc(F)c(F)c1`, for which the INHIBITION turned out to be -44.84%.

Take `CCn1cc(CN2C[C@@H]3CCCN3C[C@H]2CCSC)cn1`: the INHIBITION turned out to be -25.95%.

With `O=C(NCc1cccnc1-n1cncn1)c1cc(Cl)ccn1`, the INHIBITION was 34%.

Take `Cn1c(CCNc2nccnc2C#N)nc2ccc(F)cc21`: the INHIBITION was determined as 8.03%.

Turning to `CN1CCN(C(=O)c2ccc(=O)n(C)c2)c2ccccc21`, the INHIBITION was 51.19%.

For `Cc1nc(C)c(S(=O)(=O)NC(=O)c2ccoc2)s1`, the INHIBITION stood at 44.86%.

Take `Cn1ccnc1CN1CC[C@H](O)[C@@H](n2ccc(=O)[nH]c2=O)CC1`: the INHIBITION was 31.14%.

`COCC1CN(Cc2ccc(C)o2)Cc2nnn(C)c21` (stereo unspecified): the INHIBITION was 38.83%.

For the compound `CNc1[nH]nc(N)c1C(=O)Nc1ccccc1`, the INHIBITION stood at 0.86%.

In the case of `Cc1nn(C)c(N2CCOCC2)c1CNCC1CCCN1C` (stereo unspecified), the INHIBITION was found to be 53.98%.

As to `CCOCC(=O)NCc1cc(C2CC2)n(C2CCCC2)n1`, the INHIBITION was 6.9%.

For `CCn1cnnc1CNC(=O)N1CCC(CN2CCCCCC2)CC1`, the INHIBITION worked out at 27.47%.

As for `Cc1ccc(CN2CCc3c(COCC4CC4)nn(C)c3C2)s1`, the INHIBITION is listed as 22.12%.

Turning to `CN(C)c1nc2c(c(N3CCC4(CCCNC4=O)C3)n1)CCCC2` (stereo unspecified), the INHIBITION is on record as 42.17%.

In the case of `COc1ccc(NC(=O)CN2CCS(=O)(=O)CC2)cn1`, the INHIBITION was -9.39%.

In the case of `COc1ccnc(CN2CCCC(CCc3ccccc3)C2)c1OC` (stereo unspecified), the INHIBITION stood at 11.37%.

As for `NC(=O)CCC1CCCN(Cc2cnc(N3CCCCC3)nc2)C1` (stereo unspecified), the INHIBITION is given as 44.23%.

With `COc1ccc(CCNC(=O)N2CCCC(c3nncn3C)C2)cc1` (stereo unspecified), the INHIBITION was 55.45%.

Regarding `O=C(c1ccoc1)N1CC[C@H]2C[C@@H](c3ccncn3)O[C@@H]2C1`, the INHIBITION was determined as 43.71%.

On to `CC(C)(C)CCNc1nccc(-c2c[nH][nH]c2=O)n1`, for which the INHIBITION is 22.5%.

Regarding `COCCOc1ccc(NC(=O)C2CC(=O)N(C3CC3)C2)cn1` (stereo unspecified), the INHIBITION came to -45.07%.

As for `Cc1nnc(C(C)N(C)Cc2c(C)nn(-c3ccccc3)c2C)o1` (stereo unspecified), the INHIBITION stood at 52.08%.

Take `CCC(=O)c1cccc(S(=O)(=O)NC(C)C#N)c1` (stereo unspecified): the INHIBITION was 31.51%.

In the case of `Cc1cc(N2CCOC(C(F)(F)F)C2)nc(-c2ccccc2O)n1` (stereo unspecified), the INHIBITION amounted to -43.28%.

Turning to `CN(C)Cc1ccnc(C2CCCN2Cc2ccc(F)cn2)n1` (stereo unspecified), the INHIBITION was 18.38%.

For `CC(C)c1ccc(OCC(=O)N(C)C)cc1`, the INHIBITION is -32.48%.

On to `O=C(NCCn1cccn1)c1ccn(-c2cccc(F)c2)n1`, for which the INHIBITION turned out to be 64.16%.

Turning to `O=C(NCC(O)c1ccc(F)c(F)c1)c1cccnc1O` (stereo unspecified), the INHIBITION is -38.85%.

`Cc1ccc2c(n1)N(Cc1cccnc1)CCN(C1CCOCC1)C2`: the INHIBITION is reported as -91.9%.

Regarding `COc1cc(C)c(CN2CCC3(CC2)C(C(=O)O)CC(=O)N3C)cc1C` (stereo unspecified), the INHIBITION is 1.82%.

As to `CO[C@@H]1CCC[C@@H](N(C)C(=O)c2cc(F)ccc2F)[C@H]1O`, the INHIBITION came out at 53.16%.

Regarding `CC(C(=O)N1CCOCC1)n1cc(Br)cn1` (stereo unspecified), the INHIBITION is reported as 15.05%.

Turning to `CS(=O)(=O)NC[C@]12COC[C@H]1CN(CC1CCCC1)C2`, the INHIBITION was found to be 13.65%.

For `O=C(O)c1cc(NS(=O)(=O)c2ccccc2F)ccc1N1CCSCC1`, the INHIBITION is -21.39%.

Take `CNC1CCCN(Cc2noc(C3CC3)n2)C1` (stereo unspecified): the INHIBITION was determined as 8.91%.

On to `COC1CCN(C(=O)COC(C)=O)CC(=O)N(C)c2ccccc21` (stereo unspecified), for which the INHIBITION was -46.46%.

As for `CN(C)C(=O)[C@@H]1CC[C@@H]2[C@@H](CCN2Cc2nccs2)O1`, the INHIBITION worked out at 6.66%.

With `CN1CCc2nc(C3CCCN(S(=O)(=O)N4CCCC4)C3)ncc2C1` (stereo unspecified), the INHIBITION is recorded as -1.51%.

Regarding `N[C@H]1CN(C(=O)c2ccc3[nH]c(=O)c(=O)[nH]c3c2)C[C@@H]1c1ccccc1`, the INHIBITION is listed as -6.88%.

`CN1CCN(C(=O)Cc2cccc(F)c2)Cc2cccnc21`: the INHIBITION is listed as 26.09%.

As for `Cc1ccc2c(c1)C(=O)NCC1(CCN(C(=O)c3ccccn3)CC1)O2`, the INHIBITION is listed as 38.12%.

As to `COc1cccc2c1OCC(C(=O)N(Cc1ccncc1)CC(C)C)C2` (stereo unspecified), the INHIBITION is 17.2%.

The record behind these values is ChEMBL document CHEMBL4513216, “Probing the Open Global Health Chemical Diversity Library for Multistage-Active Starting Points for Next-Generation Antimalarials” (ACS Infect Dis, 2020).
